Experimental data taken from PubChem BioAssay (EPA / NIEHS).
Results filed as inconclusive are left out. The source made the active and inactive calls. How the source made its calls: active means hit-call score of the fitted dose curve at least 0.9, where 1 is the maximum; inconclusive means response in the unintended direction; inactive means score below 0.9.

The compounds below were run against human Matrix Metalloproteinase-3 (MMP3), MMP3 (gene 4314) (UniProt P08254) (assay: NVS_ENZ_hMMP3: NovaScreen (NVS) Enzymatic Assay for human Matrix Metalloproteinase-3 (MMP3) (AID 2283185)).
human Matrix Metalloproteinase-3 (MMP3), MMP3 (gene 4314), sequence (P08254 whole entry, looked up): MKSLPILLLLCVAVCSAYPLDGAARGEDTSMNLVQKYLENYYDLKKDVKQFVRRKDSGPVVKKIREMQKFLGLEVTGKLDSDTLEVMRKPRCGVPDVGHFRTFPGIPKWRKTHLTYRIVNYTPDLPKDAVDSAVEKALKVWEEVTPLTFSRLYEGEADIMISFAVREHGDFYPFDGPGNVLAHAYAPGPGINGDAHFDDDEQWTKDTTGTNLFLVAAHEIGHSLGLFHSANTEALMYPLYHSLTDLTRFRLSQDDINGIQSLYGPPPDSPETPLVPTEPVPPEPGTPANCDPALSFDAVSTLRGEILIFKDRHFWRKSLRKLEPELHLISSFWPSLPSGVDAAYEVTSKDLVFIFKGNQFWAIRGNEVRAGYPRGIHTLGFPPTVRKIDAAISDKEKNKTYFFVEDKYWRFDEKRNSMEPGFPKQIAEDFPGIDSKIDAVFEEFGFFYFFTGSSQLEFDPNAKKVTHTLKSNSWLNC
Protocol: NVS_ENZ_hMMP3 is a biochemical, single-readout assay that uses extracted gene-proteins in a cell-free assay. Measurements were taken 1 hour after chemical dosing in a 96-well plate.NVS_ENZ_hMMP3 is one of one assay component(s) measured or calculated from the NVS_ENZ_hMMP3 assay. It is designed to make measurements of enzyme activity, a form of enzyme reporter, as detected with fluorescence intensity signals by Fluorescence technology.Data from the assay component NVS_ENZ_hMMP3 was analyzed into 1 assay endpoint. This assay endpoint, NVS_ENZ_hMMP3, was analyzed in the positive analysis fitting direction relative to DMSO as the negative control and baseline of activity. Using a type of enzyme reporter, loss-of-signal activity can be used to understand changes in the enzymatic activity as they relate to the gene MMP3. Furthermore, this assay endpoint can be referred to as a primary readout, because this assay has produced multiple assay endpoints where this one serves a enzymatic activity function. To generalize the intended target to other relatable targets, this assay endpoint is annotated to the protease intended target family, where the subfamily is matrix metalloproteinase.
Binding assays used specific radioligands (tritiated, iodinated) with non-radioactive competitive displacement ligands in agonist or antagonist protocols (as indicated) and various reference compounds and inhibitors to titrate specific binding to receptors and transporters. Most enzyme assays (CYPs, kinases, phosphatases, proteases, HDACs) used recombinant protein and specific substrates (fluorescence mostly, some colorimetric and radioactive) and inhibitors, followed by a biochemical separation of substrate and product. All assays for the biochemical HTS were initially run in duplicate at a single concentration (10 uM for CYP450 assays and 25 uM for all others). […] Each assay was run with positive and negative controls, and concurrent controls on every plate. The follow-up (secondary) screen tested active chemical-pairs in concentration series, as well as a few additional assays not tested in the primary screen, some selected negative inactives, and several cases re-run in the concentration series for confirmatory purposes.

AC50, active:
O=C(O)c1ccccc1-n1cc(C(=O)O)c(=O)c2cc(Nc3c(F)cc(F)cc3Cl)c(Cl)cc21 21.8 µM
CCCCCCCCOC(=O)c1cc(O)c(O)c(O)c1 5.82 µM
CCN(Cc1cccc(S(=O)(=O)O)c1)c1ccc(C(=C2C=CC(=[N+](CC)Cc3cccc(S(=O)(=O)O)c3)C=C2)c2ccccc2S(=O)(=O)[O-])cc1 16.1 µM
CCCOC(=O)c1cc(O)c(O)c(O)c1 11.9 µM

outcome, inactive:
CCN(Cc1cccnc1)C(=O)c1cccc(Cl)c1[C@]1(C)C(=O)N(Cc2ccc(OC)cc2OC)c2ccc(Cl)cc21
O=C1O[C@H]([C@@H](O)CO)C(O)=C1O
CN(C)c1ccc(C(=C2C=CC(=[N+](C)C)C=C2)c2ccc(N(C)C)cc2)cc1
O=C1CCC(C2CCCCC2)CC1
O=C(O)Cc1cc(I)c(Oc2ccc(O)c(I)c2)c(I)c1
CCCCCCCCOc1ccc(C(=O)c2ccccc2)c(O)c1
CN1C(=O)N(c2ccccc2Br)Cc2cnc(Nc3ccc4c(c3)OCC(CO)O4)nc21 (configuration not stated)
CCCCOC(=O)c1ccc(O)cc1
